Data: the supplement of paper PMC6555819

Key:
Assay in all cases: PBM binding z-score (relative to random genomic background probes); higher = stronger binding; sequences stand for … in GC…GCGATTGACAGCGTAGAATGAAGG
[1] = test system: FXR:RXRa (NR concentration 270 nM, RXRa partner concentration 90 nM)
Summary of the method: (§1)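 On custom Agilent 4×180K arrays, double-stranded probes with 34-nt variable regions carried direct-repeat seeds, single-nucleotide variants, half-site ablations or random human genomic background. Ligand-free nuclear receptor dimers were applied for 1 h, and binding was read with antibodies against each partner (one per run). Binding z-scores come from regression-normalized fluorescence, with the random background probes as reference.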

[2] = test system: LXRa:RXRa (NR concentration 270 nM, RXRa partner concentration 90 nM)
Summary of the method: as §1

[3] = test system: LXRa homodimer (NR concentration 270 nM)
Summary of the method: as §1

[4] = test system: LXRb:RXRa (NR concentration 270 nM, RXRa partner concentration 90 nM)
Summary of the method: as §1

[5] = test system: LXRb homodimer (NR concentration 270 nM)
Summary of the method: as §1

[6] = test system: PPARa:RXRa (NR concentration 270 nM, RXRa partner concentration 90 nM)
Summary of the method: as §1

[7] = test system: PPARg:RXRa (NR concentration 180 nM, RXRa partner concentration 90 nM)
Summary of the method: as §1

[8] = test system: PPARg:RXRa 270nM:90nM, anti-RXR (NR concentration 270 nM, RXRa partner concentration 90 nM)
Summary of the method: as §1

[9] = test system: PPARg:RXRa 30nM:10nM, anti-RXR (NR concentration 30 nM, RXRa partner concentration 10 nM)
Summary of the method: as §1

[10] = test system: PPARg:RXRa 90nM:30nM, anti-RXR (NR concentration 90 nM, RXRa partner concentration 30 nM)
Summary of the method: as §1

[11] = test system: PPARg:RXRa DBDmut IVT, anti-RXR (DBD mutation: RXRa K156A/R161A, NR concentration 270 nM, RXRa partner concentration 90 nM)
Summary of the method: as §1

[12] = test system: PPARg:RXRa IVT, anti-PPARg (NR concentration 270 nM, RXRa partner concentration 90 nM)
Summary of the method: as §1

[13] = test system: PPARg DBDmut IVT, anti-PPARg (DBD mutation: PPARg1 K132A/R137A, NR concentration 270 nM)
Summary of the method: as §1

[14] = test system: PPARg homodimer (NR concentration 180 nM)
Summary of the method: as §1

[15] = test system: PXR:RXRa (NR concentration 270 nM, RXRa partner concentration 90 nM)
Summary of the method: as §1

[16] = test system: PXR homodimer (NR concentration 270 nM)
Summary of the method: as §1

[17] = test system: RARa:RXR (NR concentration 270 nM, RXRa partner concentration 90 nM)
Summary of the method: as §1

[18] = test system: RARa homodimer (NR concentration 270 nM)
Summary of the method: as §1

[19] = test system: RARb:RXRa (NR concentration 270 nM, RXRa partner concentration 90 nM)
Summary of the method: as §1

Sequence | PBM binding z-score [1] | PBM binding z-score [2] | PBM binding z-score [3] | PBM binding z-score [4] | PBM binding z-score [5] | PBM binding z-score [6] | PBM binding z-score [7] | PBM binding z-score [8] | PBM binding z-score [9] | PBM binding z-score [10] | PBM binding z-score [11] | PBM binding z-score [12] | PBM binding z-score [13] | PBM binding z-score [14] | PBM binding z-score [15] | PBM binding z-score [16] | PBM binding z-score [17] | PBM binding z-score [18] | PBM binding z-score [19]
ATAAGTAGGTTAGGGTCATTCAGAAAGTAGGGAA | 4.83 | 4.27 | 1.68 | 4.53 | 2.04 | 5.65 | 8.07 | 7.06 | 4.72 | 7 | 6.82 | 6.77 | 2.11 | 3.79 | 4.78 | 3.26 | 5.36 | 2.72 | 3.63
CGCACTAGGTCACCAGGACAGTGAAGAGGTTGGA | 3.84 | 2.51 | 0.256 | 1.9 | -0.125 | 4.91 | 8.32 | 6.61 | 4.56 | 6.23 | 8.2 | 8.52 | 2.13 | 1.92 | 1.29 | 0.413 | 2.48 | 0.466 | 4.12
CGAACTAGGTTACCAGGACAGTGAAGAGGTTGGA | -0.174 | -0.0635 | -0.296 | -0.238 | -0.499 | 2.53 | 3.94 | 3.65 | 0.924 | 2.52 | 6.94 | 6.73 | 2.08 | 0.829 | -0.124 | -0.211 | 0.296 | -0.114 | 1.13
CGAACTAGGTCAAAGGACAGTGATAGGCGACGTA | 3.8 | 2.62 | 0.0431 | 1.64 | -0.0452 | 5.27 | 10.2 | 8.27 | 8.49 | 9.35 | 8.07 | 8.07 | 0.359 | 1.45 | 1.14 | -0.148 | 2.05 | 0.153 | 3.95
CGAACTAGTTCAAAGGACAGTGAAAGGCGACGTA | -0.112 | -0.0127 | -0.428 | -0.231 | -0.842 | 1.62 | 2.23 | 3.51 | 1.75 | 3.25 | 0.0129 | 0.499 | -0.185 | 0.158 | 0.27 | 0.322 | 0.253 | 0.148 | 1.91
CGAACTAGGTCAAAGGACAGTGACAGGCGACGTA | 4.22 | 2.82 | 0.19 | 1.88 | -0.493 | 5.56 | 10.5 | 8.72 | 8.9 | 9.48 | 8.32 | 8.4 | 1.51 | 1.78 | 1.3 | 0.0588 | 2.47 | 0.339 | 4.01
CGAACTAGGTCACCAGGGCAGTGAAGAGGTTGGA | 3.67 | 2.48 | 0.0109 | 1.52 | -0.639 | 5.2 | 8.69 | 6.86 | 4.52 | 6.42 | 8.17 | 8.88 | 0.642 | 1.95 | 1.7 | -0.014 | 2.53 | 0.458 | 4.22
ATATATAGGTTAGGGTCATTCAGAAAGTAGGGAA | 5.26 | 4.34 | 1.79 | 4.71 | 2.26 | 5.6 | 8.16 | 6.57 | 4.73 | 6.58 | 6.92 | 6.72 | 2.87 | 4.26 | 4.79 | 2.81 | 5.43 | 2.83 | 3.58
CGAGCTAGGTCAAAGGACAGTGAAAGGCGACGTA | 4.09 | 2.67 | -0.157 | 1.53 | -0.726 | 3.86 | 5.44 | 6.04 | 3.68 | 5.95 | 3.53 | 3.85 | -0.971 | 1.2 | 1.01 | -0.591 | 2.39 | -0.312 | 4.04
ATATGTAGGTTAGGGTCATTCAAAAAGTAGGGAA | 4.97 | 4.06 | 1.57 | 4.59 | 1.42 | 5.83 | 7.96 | 7.02 | 4.85 | 6.73 | 6.37 | 6.88 | 2.24 | 2.6 | 4.47 | 2.2 | 5.13 | 2.37 | 3.59
CGAACTAGGTCACTAGGACAGTGAAGAGGTTGGA | 2.63 | 1.57 | -0.199 | 0.869 | -0.496 | 4.78 | 8.29 | 6.68 | 3.9 | 6.28 | 7.81 | 8.81 | 2.32 | 1.48 | 0.625 | 0.00587 | 1.68 | 0.195 | 3.62
CGAACTAGGTCAAAGGACAGTGAGAGGCGACGTA | 4.2 | 2.38 | -0.449 | 1.41 | -0.441 | 5.65 | 10.3 | 8.86 | 8 | 9.29 | 7.99 | 8.52 | 1.52 | 1.96 | 0.82 | -0.246 | 2.11 | 0.479 | 3.81
ATATGTAGGTTCGGGTCATTCAGAAAGTAGGGAA | 3.32 | 2.84 | 1.01 | 3.38 | 1.52 | 4.37 | 4.22 | 4.12 | 1.6 | 3.34 | 3.06 | 4.01 | 1.7 | 2.61 | 3.53 | 1.57 | 3.97 | 1.72 | 2.5
CGAACAAGGTCAAAGGACAGTGAAAGGCGACGTA | 7.69 | 5.16 | 0.368 | 4.24 | 0.892 | 6.01 | 7.72 | 6.93 | 4.75 | 6.72 | 3.85 | 5.39 | 1.79 | 2.54 | 4 | 0.956 | 4.62 | 0.893 | 4.98
ATCTGTAGGTTAGGGTCATTCAGAAAGTAGGGAA | 4.95 | 4.18 | 1.54 | 4.44 | 2.08 | 4.99 | 4.27 | 4.32 | 2.09 | 3.76 | 2.86 | 3.74 | 2.08 | 3.23 | 4.42 | 2.1 | 5.21 | 2.2 | 3.58
